Assay outcomes: PubChem BioAssay, Corson Lab, School of Medicine, Indiana University
This is one part of a sample in which hits are shown more often than they occur.
FECH inh: blocks human mitochondrial ferrochelatase activity. 3.3% of 20,000 active. P22830. calls only at 10 µM (by protocol). purified FECH, Ni-mesoporphyrin absorbance 550 nm. AID 1671448;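 active = enzyme reaction rate more than 3 SD below the solvent-only control wells on the same plate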;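 also: lower slope than DMSO wells means FECH inhibition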
Target sequence (P22830 whole entry, looked up): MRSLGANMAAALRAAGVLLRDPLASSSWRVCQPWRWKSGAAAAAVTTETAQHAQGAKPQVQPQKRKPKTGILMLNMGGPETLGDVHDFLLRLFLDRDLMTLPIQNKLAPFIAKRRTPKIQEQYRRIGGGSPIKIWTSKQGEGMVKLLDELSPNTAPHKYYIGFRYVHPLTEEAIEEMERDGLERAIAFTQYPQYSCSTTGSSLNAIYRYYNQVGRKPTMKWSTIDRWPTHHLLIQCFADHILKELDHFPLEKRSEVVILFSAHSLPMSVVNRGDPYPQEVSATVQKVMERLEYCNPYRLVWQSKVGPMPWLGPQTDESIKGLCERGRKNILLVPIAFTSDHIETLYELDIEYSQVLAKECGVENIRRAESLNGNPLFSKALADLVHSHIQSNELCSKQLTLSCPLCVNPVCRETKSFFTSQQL
* hit, by the source's call; i = inactive; + = active, no number.

SMILES	FECH inh
COc1ccccc1CNc1nc2nc(CNc3ccccc3OC)cc(=O)n2[nH]1	i
CC(C)(O)C#Cc1cccc(C(=O)N2CCc3nc[nH]c3C2)c1	i
CC(C)(C)CNC(=O)c1[nH]cnc1C(=O)NC1CCCC1	i
CCc1c(C)nc2ncnn2c1Sc1ccc(NS(=O)(=O)c2ccc(OC)cc2)cc1	i
O=C(O)C1(CCCc2ccccc2)CCCN(c2cnccn2)C1 (centres undefined)	i
Cc1cccc(-c2ncc(CNCCCN3CCOCC3)cn2)c1	i
Cn1cc(CN(Cc2cc3cc4c(cc3[nH]c2=O)OCO4)C2CC2)cn1	i
Cc1ccc(C2=CC(c3ccc(F)cc3)n3nc(NS(=O)(=O)c4ccc(C)cc4)nc3N2)cc1 (centres undefined)	i
COc1ccccc1NC(=O)CN1CCCN(Cc2ccc(Cl)cc2)S1(=O)=O	i
CCC(C(=O)Nc1ccc(Nc2nc(C)cc(Nc3ccccc3)n2)cc1)c1ccccc1 (centres undefined)	i
Cn1c(=O)c(C(=O)Nc2ccc(Cl)cc2)nc2ccccc21	i
O=C(NC1CCCC1)N1CCC(n2cnc3cccnc32)CC1	+
CC(C)Cn1c(CN2CCC(=O)NCC2C)nc2ccccc21 (centres undefined)	i
CC(=O)NCCC1=CCCN(Cc2ccc(C(F)(F)F)nc2)C1	i
Cc1cccc(NCc2cc(=O)n3[nH]c(NCc4ccccc4)nc3n2)c1	i
Cc1cccnc1-n1nc(C2CC2)nc1Cn1nc(C)c2ccccc2c1=O	i
CCc1ccc(CNC(=O)CN2C(=O)C(C)=C(c3ccc(CC)cc3)S2(=O)=O)cc1	i
CCCS(=O)(=O)N1CCN(Cc2nc3cccnc3n2-c2ccc(C)cc2)CC1	i
COc1ccc(CN2CCCN(CC(=O)Nc3ccc4c(c3)OCCO4)S2(=O)=O)cc1	i
COC(=O)c1cc(NC(=O)CN2c3ccc(F)cc3-c3ccccc3S2(=O)=O)cc(C(=O)OC)c1	+
CCC(CN(C)Cc1ccccc1)NC(=O)c1ccc(CN2C(=O)CCn3nccc32)cc1 (centres undefined)	i
CCC(=O)Nc1cccc(C(=O)NCc2nc(Cc3cccs3)no2)c1	i
Cc1ccc(NC(=O)CN2CCN(Cc3cccc(Cl)c3)S2(=O)=O)cc1	+
Cc1nc(CN2CCN(C(=O)CSc3nnc(C)s3)CC2)no1	i
CCN1C(SCc2ccc(N3CCCC3=O)cc2)=NS(=O)(=O)c2ccccc21	+
SMILES	FECH inh
O=C1CCS(=O)(=O)N1c1ccc(S(=O)(=O)NCc2ccc3c(c2)OCO3)cc1	i
CCc1csc(CNC(=O)c2ncc[nH]2)n1	+
CC(C)n1cnc2nc(CSc3ccccc3NC(=O)c3cccc(F)c3)cc(=O)n21	+
CC(C)n1c(CNS(=O)(=O)c2ccc(F)cc2)nc2cccnc21	i
Cc1cc(N2CCCC2)nc(N2CCN(S(=O)(=O)c3ccccc3)CC2)n1	i
Cn1ccc2c(-c3cccc(O)c3)ccnc21	i
COc1ccc(NC(=O)CC(=O)N2CCN(C)C3(CCN(C)CC3)C2)cc1	+
Cc1cccc(NC(=O)NCCn2c(-c3ccncc3)nc3cccnc32)c1	i
O=C(NC1CCCCC1)c1nc[nH]c1C(=O)NCc1cccc(C(F)(F)F)c1	+
CCc1c(C)nc2ncnn2c1Sc1ccc(NC(=O)Cc2ccc(OC)cc2)cc1	i
CCOC(=O)CCc1c(C)nc2nc(CNc3ccccc3Cl)[nH]n2c1=O	i
Cc1ccc(NCc2cc(=O)n3[nH]c(NCc4ccc(F)cc4)nc3n2)cc1	i
CCOC(=O)c1cccc(NC(=O)C2CCN(c3ccc(-c4cccs4)nn3)CC2)c1	i
Cc1ccnc(CC(C)N(C)C(=O)Cc2ccc(F)cc2F)c1 (centres undefined)	i
CCn1cnnc1CCNC(=O)c1cccc2ccnn12	i
CCOC(=O)c1ccccc1NC(=O)CN1CCCN(Cc2cccc(C)c2)S1(=O)=O	i
Cc1cc(C)c(CN2CCCN(Cc3ccc(Cl)cc3)S2(=O)=O)c(C)c1	i
O=S(=O)(NCc1nc2cccnc2n1C1CC1)c1ccc(Cl)cc1	i
CCN1CCN(C(=O)CN2c3ccc(C(C)C)cc3-c3ccccc3S2(=O)=O)CC1	+
CCCc1ccc(S(=O)(=O)NCc2nc3cccnc3n2C)cc1	+
COc1ccc(Nc2nc(N3CCCC3)nc3c2cnn3-c2ccccc2)cc1	+
COc1cccc(OCC(=O)Nc2cc(C)nn2-c2ncnc3c2cnn3-c2cccc(C)c2C)c1	i
COc1ccccc1NCc1cc(=O)n2[nH]c(NCc3ccccc3)nc2n1	i
COc1cccc(-c2cc(N3CCN(S(=O)(=O)c4ccccc4)CC3)ncn2)c1	+
COc1ccc(Nc2nc(N(C)C)nc3c2cnn3-c2ccccc2)cc1	+
SMILES	FECH inh
NC(=O)CN1C(=O)CC(c2ccc(Br)s2)=Nc2ccccc21	i
Cc1cc(C)n2nc(C(=O)NCc3cccnc3N3CCCN(C)CC3)cc2n1	i
CCCCN(c1nc2nc(C)c(Cl)c(C)n2n1)S(=O)(=O)c1ccc(C)cc1	i
Cc1ncc(-c2c(-c3ccccc3)ncn2CCc2cccs2)[nH]1	+
CC(C)c1cc(N2CCN(c3ccccc3)CC2)n2nc(-c3cccnc3)nc2n1	i
CCc1ccccc1NCc1cc(=O)n2[nH]c(NCc3ccc(F)cc3)nc2n1	i
CCc1c(C)nc2ncnn2c1Sc1ccc(NC(=O)NCc2ccccc2)cc1	+
CC(C)C1CN(C(=O)CNC(N)=O)CCCN1CC1CC1 (centres undefined)	i
O=C(CC1CCN(S(=O)(=O)c2ccccc2)CC1)N1CCCCCC1	i
Cc1nc(C(C)N(C)Cc2ccnc(C(C)C)n2)c(C)s1 (centres undefined)	i
CCOC(=O)c1cc2ccsc2n1CC(=O)N(CC)c1cccc(C)c1	i
Cc1ccc(NC(=O)CSc2cc(Oc3cc(C)cc(C)c3)ncn2)cc1	+
CCn1c(CNS(=O)(=O)c2cccc3nsnc23)nc2cccnc21	i
O=C(Nc1nc2c(s1)CCCC2)c1cccc(CN2CC[C@H](O)C2)c1	i
Cc1ccc(CN(C)C(=O)c2onc3ccccc23)o1	i
CCCc1c(C)nc2ncnn2c1Sc1ccc(NC(=O)Cc2ccc(OC)cc2)cc1	i
COCc1nc2cccnc2n1C1CCN(S(=O)(=O)c2ccc(C(C)C)cc2)CC1	i
CCc1[nH]c2c(CNC(=O)CN3CCC(N(C)C)C3)cc(C)cc2c1C (centres undefined)	i
O=C(CCN1CCCCO1)NCC(c1ccccc1)C1CCCC1 (centres undefined)	+
Cc1nn(C)c(C)c1CCC(=O)NCC(O)c1ccccc1Cl (centres undefined)	i
Cc1ccc(N(Cc2nc3nc(C)cc(C)n3n2)C(=O)CC(C)C)cc1	i
COc1ccc(CCNS(=O)(=O)c2ccc(N3C(=O)CCS3(=O)=O)cc2)cc1	i
O=C(CSCc1ccccc1Cl)NCc1n[nH]c2c1CCC2	i
CCc1ccccc1OCCN1CCCN(c2ncccn2)CC1	i
